Screening results deposited in PubChem BioAssay by National Center for Advancing Translational Sciences (NCATS).
Pf growth 96h = P. falciparum growth inhibition at 96 hour, primary screen for plastid delayed-death inhibitors; P. falciparum luciferase reporter growth, 96 h; AID 504834; Potency, µM (series often up to 28.7 µM), for the others: at the top dose activity change, negative = inhibition, usual class: inhibitors; 320,000 compounds, 6.9% hits; also: potency is read from the fitted curve at half-maximal effect; % is scaled to controls: 0 for no effect and ±100 for the full control effect
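Erythrocytes infected with luciferase-expressing P. falciparum were dispensed at 2% hematocrit and 0.05% parasitemia (final), then incubated with compounds 96 hours at 37 C in 5% CO2. Luminescence after detection reagent addition reported growth.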
LmPK inh = blocks Leishmania mexicana pyruvate kinase activity; AID 1721; Potency, µM (titrated, usually from 57.5 µM), without a hit: at the highest dose activity change, negative = inhibition, usual class: inhibitors; purified LmPK, Kinase-Glo ATP luminescence, 1 h; 290,000 compounds, 0.37% hits; Q27686; also: potency is read from the fitted curve at half-maximal effect; % is scaled to controls: 0 for no effect and ±100 for the full control effect
Target sequence (Q27686 whole entry, looked up): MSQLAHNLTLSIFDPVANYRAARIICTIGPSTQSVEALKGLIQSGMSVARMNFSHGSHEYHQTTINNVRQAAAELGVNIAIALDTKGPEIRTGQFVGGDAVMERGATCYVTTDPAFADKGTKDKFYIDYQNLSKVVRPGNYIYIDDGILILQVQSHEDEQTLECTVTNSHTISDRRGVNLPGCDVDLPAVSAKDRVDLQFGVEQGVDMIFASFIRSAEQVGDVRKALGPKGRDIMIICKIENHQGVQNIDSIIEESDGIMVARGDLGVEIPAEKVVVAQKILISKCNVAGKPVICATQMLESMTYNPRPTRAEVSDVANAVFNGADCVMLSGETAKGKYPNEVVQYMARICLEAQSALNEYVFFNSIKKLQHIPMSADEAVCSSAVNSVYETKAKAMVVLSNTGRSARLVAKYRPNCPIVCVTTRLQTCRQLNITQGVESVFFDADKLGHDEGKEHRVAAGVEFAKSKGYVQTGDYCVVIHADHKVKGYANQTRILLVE
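Purified LmPK (0.1 nM) converted ADP (0.1 mM) to ATP with PEP (0.5 mM) in imidazole buffer pH 7.2 with KCl and MgCl2, 1 h at room temperature. ATP was read by Kinase-Glo luminescence; data normalized to uninhibited and no-enzyme controls.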
CHX counter = counter-screen hit for Shiga toxin inhibitors, cycloheximide; max response, %; 300,000 compounds, 12% hits; cell reporter, cycloheximide protein synthesis inhibition counterscreen; in the data active = max response mostly above about 13%, no sharp cut-off; inactive = mostly below about 14%; also: read at 38.3 µM for the half of the compounds with a filed dose; 0% is about no effect
Shiga inhibitor = blocks Shiga toxin action in Vero cells; Vero cells, Shiga toxin protein synthesis inhibition reporter; 290,000 compounds, 9.2% hits; inhibition, % at 38.7 µM; in the data active = inhibition mostly above about 28%, no sharp cut-off; inactive = mostly below about 43%; also: 0% is about no effect
Pf growth 48h = inhibits P. falciparum growth in the first generation, 48 h. P. falciparum luciferase growth in erythrocytes, 48 h. Potency, µM (doses to about 28.7 µM), without a hit: at the top dose activity change, negative = inhibition, most hits filed as inhibitors. 310,000 compounds, 5.9% hits; also: potency is read from the fitted curve at half-maximal effect; % is scaled to controls: 0 for no effect and ±100 for the full control effect
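First compound was added to culture medium, then infected red cells at 0.1% parasitemia and 2% hematocrit (final). After incubation at 37 C under 5% CO2, luciferase detection reagent was dispensed and light output recorded.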
Starred values were filed as active, the others as inactive; ? = inconclusive; / = no result given; + = active, no number; [ ] = remark or other dose. This is a sample that favours compounds with a hit; in the whole collection about 22% have one here. Unless noted, calls follow the shape of the dose curve; as a rule, active = well fitted inhibition curve with a large enough effect; inconclusive = small, poorly fitted or top-dose-only effect, or another doubt; inactive = no such curve, though single readings can be large or run the other way.

SMILES | Pf growth 96h | LmPK inh | CHX counter | Shiga inhibitor | Pf growth 48h
O=C(NCc1ccccc1)c1cc[n+](CC(=O)c2cccs2)cc1 | 114% | -4% | 7 | 25 | 3%
c1ccc2oc(-c3[nH]ncc3CN3CCSCC3)cc2c1 | -4% | 3% | 0 | -9 | -2%
N#Cc1nc(-c2ccc(OCc3ccccc3Cl)cc2)oc1NCCCn1ccnc1 | 21% | -8% | 15* | 26* | 1.7µM*
Cc1ccc2c(c1)N(CC(=O)N1CCCCC1)C(=O)C(C)O2 (configuration not stated) | 9.3µM* | -6% | -6 | -9 | 2%
Cc1ccccc1OCc1nnc(SCC(=O)O)n1-c1ccccc1 | -8% | -4% | 1 | / | -5%
COc1ccc(-n2c(SCC(=O)N/N=C/c3ccccc3OCC(=O)O)nc3ccccc3c2=O)cc1 | -21% | 4% | 6 | -5 | -6%
COc1ccc2cc(C(C)c3nc4ccccc4c(=O)n3N)ccc2c1 (configuration not stated) | 1.2µM* | 2% | -6 | 17 | ?
CCOc1ccc(-c2nnc(-c3ccccc3)o2)cc1 | 2.1µM* | ? | 29* | 77* | 50%
O=C(COC(=O)c1ccco1)c1ccccc1 | 15% | -1% | 48* | 112* | 26%
Cc1ccc(-c2cc(C(=O)N/N=C/c3c(C)nn(-c4ccccc4)c3C)n[nH]2)s1 | 60% | 0% | 1 | -8 | ?
CCCC(=NCc1ccccc1)C1=C(O)C(C(=O)OC)C(C)(C)CC1=O (configuration not stated) | ? | 0% | 2 | -2 | /
O=C(Nc1ccc(NC(=O)c2cccs2)c(Cl)c1)c1cccs1 | ? | -1% | 43* | 50* | -13%
CC(/C=N/NC(=O)c1cccs1)=C\c1ccco1 | ? | -8% | 58* | 128* | 78%
CC(/C=N/NC(=O)c1cc(C2CC2)[nH]n1)=C\c1ccccc1 | 0% | 0% | 9.5* | 24 | 2%
N=C1/C(=C\c2ccc(-c3cccc(C(=O)O)c3)o2)C(=O)N=C2SC=C(c3ccccc3)N12 | 13% | -11% | 26* | 56* | 17%
CCC(CO)Oc1cc(NCc2ccc(OC)cc2)c2ncn(C(C)C)c2c1 (configuration not stated) | ? | / | / | / | 15µM*
C/C(=N/NC(=O)c1cc(C)[nH]n1)c1ccco1 | 343% | -20% | 27* | 42* | 54%
Cc1c(NC(=O)c2ccccc2NS(=O)(=O)c2ccc(Br)cc2)c(=O)n(-c2ccccc2)n1C | -18% | 9% | 5 | -7 | 13%
COc1ccc(Cc2nc3ccc(C(=O)N4CCCN(C=O)CC4)cc3o2)cc1 | -22% | -1% | 15 | 30 | 1%
Cc1cccc(C)c1OCC(=O)N/N=C/c1cccn1C | ? | 1% | 1 | 13 | -14%
COC(=O)c1ccc(/C=C2/SC(=S)N(CCC(=O)N3CCOCC3)C2=O)cc1 | -12% | 1% | -9 | -13 | -9%
CC1(C)Cc2nc3sc4c(SCC(=O)NCc5ccco5)ncnc4c3cc2CO1 | / | -2% | 51* | 99* | 74%
COc1cc(C(=O)NCC2CCCCC2)ccc1OCc1c(C)noc1C | ? | / | / | / | -19%
O=C1CCC(=O)N1Cc1c(Cl)cccc1Cl | 3% | -3% | 2 | -9 | 25%
CCCCn1c(N)c(N(CC(C)C)C(=O)c2ccc(-c3ccc(Cl)cc3)o2)c(=O)[nH]c1=O | ? | / | / | / | 17%
SMILES | Pf growth 96h | LmPK inh | CHX counter | Shiga inhibitor | Pf growth 48h
CCCc1nc2c(nnn2Cc2ccccc2Cl)c(=O)[nH]1 | 57% | -1% | -1 | -3 | 21%
Cc1ccc(N(CC(=O)NCc2ccco2)C(=O)CCC(=O)Nc2ccccn2)c(C)c1 | 52% | 10% | 17 | 34* | -1%
Cc1nc(SCc2ccccc2C)n[nH]1 | -15% | -4% | 19* | + | 15%
O=C(N/N=C/c1ccc(Br)s1)c1ccccn1 | 129% | -15% | 48* | 84* | -1%
Cc1ccc(NC(=O)C2CCN(S(=O)(=O)c3ccc4c(c3)CCCC(=O)N4)CC2)cc1N(C)C | ? | 9% | -2 | -12 | ?
O=C1C(=O)N(C2CCCC2)C(=O)N1Cc1c(F)cccc1Cl | -11% | -6%[11.5 µM] | -4 | 23 | 13%
CCS(=O)(=O)c1ccc(N=Nc2ccc(O)c3ncccc23)c(OC)c1 | ? | -9% | 11 | 18 | ?
O=C(NCc1ccc(F)cc1)c1cc(-c2ccco2)on1 | / | 4% | 20* | 44 | 32%
Cn1c(=O)n(Cc2ccccc2)c(=O)c2c1nc1n2CCCN1CCc1ccccc1 | 3.3µM* | 0% | -9 | -16 | /
Cc1ccccc1C(=O)OCn1nnc2ccccc2c1=O | 8.3µM* | -4% | -2 | -11 | -1%
COc1ccc(S(=O)(=O)NC2CC3CCC2C3)cc1 (configuration not stated) | 8.3µM* | 0% | -1 | / | 8%
CC(C)C[C@H](NC(=O)c1[nH]cnc1C(=O)N[C@@H](Cc1ccccc1)C(=O)OCc1ccccc1)C(=O)OCc1ccccc1 | ? | -5% | 0 | 17 | ?
COc1ccc(NS(=O)(=O)c2cc(NC(=O)Cc3c(F)cccc3Cl)ccc2OC)cc1 | ? | / | / | / | 5.9µM*
O=C(NCC(=O)N(c1ccc(F)cc1)C(C(=O)NC1CCCCC1)c1ccncc1)c1ccco1 (configuration not stated) | 7% | 2% | -6 | 3 | ?
O=C(Nc1ccccn1)c1ccc([N+](=O)[O-])o1 | ? | -15% | 33* | 65* | ?
CCCN(Cc1ccccc1)C(=O)Nc1ccc2c(c1)nnn2C | -9% | -1% | 19* | 40* | 3%
CC1CCN(S(=O)(=O)c2ccc3[nH]c(=O)[nH]c3c2)CC1 | 29% | -4% | -5 | -13 | 33%
NC(N)=NN=C1CCC(c2ccccc2)CC1 (configuration not stated) | 4% | -2% | -2 | -5 | 6%
Nc1c(Br)cc(Br)c2cccnc12 | / | / | -7 | -8 | /
COCc1cc(=O)[nH]c(Nc2nc(C)c3ccccc3n2)n1 | 0% | 0% | -2 | -19 | /
Cc1ccc(NC(=O)Cn2nnc3ccccc32)cc1 | -24% | -7% | 37* | 68* | 96%
CC(C)N1CCC(N2CCN(CC#Cc3ccccc3)CC2CCO)CC1 (configuration not stated) | ? | 4% | -1 | 30 | -8%
